LYPLA1 counter – counter-screen for PME1 inhibitors: inhibitors of human LYPLA1; O75608; recombinant LYPLA1, FP-Rh probe fluorescence polarization; inhibition, % at 5.9 µM; 0.16% of 320,000 active;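 active = inhibition above the mean of all tested compounds plus 3 SD, set per campaign, cut at about 14% in these data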;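 also: inhibitors block serine hydrolase probe labeling of LYPLA1 so polarization falls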
Target sequence (O75608 whole entry, looked up): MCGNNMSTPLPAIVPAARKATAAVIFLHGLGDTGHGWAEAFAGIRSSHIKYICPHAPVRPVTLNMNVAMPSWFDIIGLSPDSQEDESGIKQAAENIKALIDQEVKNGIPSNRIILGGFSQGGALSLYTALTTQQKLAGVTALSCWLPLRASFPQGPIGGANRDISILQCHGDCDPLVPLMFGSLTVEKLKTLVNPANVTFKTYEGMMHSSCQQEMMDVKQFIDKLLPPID
PREPL inh – inhibitors of human prolyl oligopeptidase-like enzyme PREPL | recombinant PREPL, fluorescence polarization activity-based probe | 0.68% of 320,000 active | inhibition, % at 5.96 µM
MEX-5 binding – C. elegans MEX-5 TCR-2 RNA binding activity. Q9XUB2. MEX-5/FITC-TCR2 RNA binding, fluorescence polarization; hits give low values. activity score (negative = inhibition of binding), % at 10 µM. 0.38% of 300,000 active;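 active = inhibition past about -25% in most replicates, and total fluorescence under double the plate's negative control median, limit read from the data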
LYPLA2 counter – LYPLA2 (human) inhibition in PME1 counter-screen | O95372 | recombinant LYPLA2, FP-Rh probe fluorescence polarization | inhibition, % at 5.9 µM | 0.38% of 320,000 active | AID 2177;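 active = inhibition above the screen-wide mean plus 3 SD, limit set per campaign, cut at about 26% in these data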
Fam108B counter – counter-screen for RBBP9 inhibitors: inhibitors of mouse Fam108B. AID 1947. recombinant Fam108B, FP-Rh probe fluorescence polarization. inhibition, % at 9.51 µM. 0.33% of 300,000 active;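 active = inhibition above the screen mean inhibition plus 3 SD, computed separately per campaign, cut at about 18% in these data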;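 also: inhibitors lower polarization as less probe binds the enzyme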
PME-1 inh – blocks human protein phosphatase methylesterase 1. inhibition, % at 5.9 µM. 0.53% of 320,000 active. recombinant PME-1, FP-Rh probe fluorescence polarization. Q9Y570. AID 2130;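 active = inhibition above the campaign mean of all compounds plus 3 SD, cut at about 26% in these data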;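 also: competitive labeling of PME-1 active site by serine hydrolase directed probe; inhibitors block probe labeling so polarization falls and inhibition rises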
PREPL inh cf – human PREPL inhibition, confirmation; shares compounds with PREPL inh; recombinant PREPL, fluorescence polarization activity probe; inhibition, % at 5.96 µM; 67% of 2,000 active; AID 2803
Of the large screens only hits and unclear results are named; the others gave an inactive call (follow-up assays come after a bar, where shown). In the library only some 1.6% were active in any assay of this set; here they are far more common. Rule as the data show it, unless noted: active = inhibition above about 43%; inactive = the rest.

O=C(Cn1nc(CNc2ccc(Br)cc2)[n+]2c1CCCCC2)c1ccc([N+](=O)[O-])cc1	PREPL inh 62 | PREPL inh cf 44
CC(=O)N1CCN(c2ccc(NCc3ccc(-c4ccc(Br)cc4)o3)cc2)CC1	PREPL inh 71 (no result: LYPLA1 counter, MEX-5 binding, LYPLA2 counter, Fam108B counter, PME-1 inh) | PREPL inh cf 66
COc1ccc(N2CCN(C(=O)CN3C(=O)NC(C)(c4ccc5ccccc5c4)C3=O)CC2)cc1 (stereo not drawn)	PREPL inh 57 (no result: MEX-5 binding, Fam108B counter) | PREPL inh cf 53
COc1ccccc1NC(=O)COC(=O)c1cc2ccccc2cc1O	none (no result: MEX-5 binding, Fam108B counter)
NC(=S)NNc1cccc2cccnc12	PREPL inh 62, MEX-5 binding inconclusive | PREPL inh cf inactive
CCOc1ccc2[nH]c(=O)c(=O)[nH]c2c1	none (no result: MEX-5 binding)
COc1ccc([N+](=O)[O-])cc1NC(=O)c1ccc(CN(c2ccccc2)S(C)(=O)=O)cc1	none
